In PubChem BioAssay AID1159580 (chemical genetic matrix, 2015):
Values joined by “and” are separate entries in the source; they are usually repeats but may differ in a detail not shown here. Identical values can stand only once. About 2,000 (36%) of roughly 5,500 compounds were called active. Another 18% or so got no clear call; they are omitted. No stated cut-off is given here; in the data, active means normalized growth mostly below about 0.91 (no sharp cut-off); inconclusive means no clear call, values can overlap the other calls; inactive means mostly above about 0.92. The list shows a part of the results.

Test: chemical genetic growth profiling, strain panel (AID 1159580);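 further: tested at 20 µM; growth read once vehicle control cultures reached saturation at 30 °C; 1 = growth at the plate median or of vehicle wells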
Conditions: S. cerevisiae deletion strains, growth OD

Measured: normalized growth

CC(=O)[O][Hg][c]1ccccc1
active: locus YAL013W, strain DEP1, stronger effect = lower value 0.0588 | locus YAL021C, strain ccr4, stronger effect = lower value 0.0671 | locus YAL026C, strain drs2, stronger effect = lower value 0.0633 | locus YAL030W, strain snc1, stronger effect = lower value 0.0569 | locus YBL061C, strain skt5, stronger effect = lower value 0.0592 | locus YBR009C, strain hhf1, stronger effect = lower value 0.066 | locus YBR021W, strain FUR4, stronger effect = lower value 0.089 | locus YBR023C, strain chs3, stronger effect = lower value 0.0614 | locus YBR171W, strain sec66, stronger effect = lower value 0.0817 | locus YBR229C, strain ROT2, stronger effect = lower value 0.0467 | locus YBR231C, strain swc5, stronger effect = lower value 0.0619 | locus YBR279W, strain paf1, stronger effect = lower value 0.0597 | locus YCL011C, strain gbp2, stronger effect = lower value 0.0585 | locus YCL016C, strain dcc1, stronger effect = lower value 0.0648 | locus YCL029C, strain bik1, stronger effect = lower value 0.0611 | locus YCL061C, strain MRC1, stronger effect = lower value 0.066 | locus YCL069W, strain vba3, stronger effect = lower value 0.062 | locus YCR088W, strain abp1, stronger effect = lower value 0.0606 | locus YDL005C, strain med2, stronger effect = lower value 0.0736 | locus YDL035C, strain GPR1, stronger effect = lower value 0.0539 | locus YDL040C, strain nat1, stronger effect = lower value 0.0587 | locus YDL074C, strain BRE1, stronger effect = lower value 0.0962 | locus YDL101C, strain DUN1, stronger effect = lower value 0.0592 | locus YDL134C, strain PPH21, stronger effect = lower value 0.0501 | locus YDL185W, strain tfp1, stronger effect = lower value 0.0588 | locus YDL192W, strain arf1, stronger effect = lower value 0.0622 | locus YDR001C, strain nth1, stronger effect = lower value 0.0585 | locus YDR069C, strain doa4, stronger effect = lower value 0.063 | locus YDR101C, strain arx1, stronger effect = lower value 0.0626 | locus YDR137W, strain rgp1, stronger effect = lower value 0.0849 | locus YDR150W, strain NUM1, stronger effect = lower value 0.0584 | locus YDR159W, strain sac3, stronger effect = lower value 0.0919 | locus YDR162C, strain NBP2, stronger effect = lower value 0.0545 | locus YDR195W, strain ref2 0.124 | locus YDR297W, strain sur2, stronger effect = lower value 0.0565 | locus YDR318W, strain mcm21, stronger effect = lower value 0.0644 | locus YDR334W, strain swr1, stronger effect = lower value 0.0648 | locus YDR335W, strain msn5, stronger effect = lower value 0.0613 | locus YDR388W, stronger effect = lower value 0.0584 | locus YDR392W, strain spt3, stronger effect = lower value 0.1 | locus YDR502C, strain sam2, stronger effect = lower value 0.0611 | locus YEL003W, strain gim4, stronger effect = lower value 0.0567 | locus YEL037C, strain rad23, stronger effect = lower value 0.0594 | locus YEL061C, strain CIN8 (second series), stronger effect = lower value 0.0646 | locus YEL061C, strain CIN8, stronger effect = lower value 0.0509 | locus YER015W, strain faa2, stronger effect = lower value 0.0603 | locus YER016W, strain bim1, stronger effect = lower value 0.0596 | locus YER110C, stronger effect = lower value 0.079 | locus YER111C, strain swi4, stronger effect = lower value 0.0727 | locus YER155C, strain BEM2 (second series), stronger effect = lower value 0.0919 | locus YER155C, strain BEM2, stronger effect = lower value 0.066 | locus YER167W, strain BCK2, stronger effect = lower value 0.0545 | locus YFR010W, strain ubp6, stronger effect = lower value 0.0677 | locus YGL078C, strain dbp3, stronger effect = lower value 0.0571 | locus YGL086W, strain mad1, stronger effect = lower value 0.0571 | locus YGL167C, strain pmr1, stronger effect = lower value 0.073 | locus YGL173C, strain kem1, stronger effect = lower value 0.0683 | locus YGL227W, strain vid30, stronger effect = lower value 0.0651 | locus YGL240W, strain doc1, stronger effect = lower value 0.077 | locus YGL248W, strain PDE1, stronger effect = lower value 0.0503 | locus YGL253W, strain hxk2, stronger effect = lower value 0.055 | locus YGR078C, strain PAC10, stronger effect = lower value 0.0552 | locus YGR135W, strain pre9, stronger effect = lower value 0.0651 | locus YGR229C, strain SMI1, stronger effect = lower value 0.0631 | locus YGR252W, strain gcn5, stronger effect = lower value 0.166 | locus YHR013C, strain ard1, stronger effect = lower value 0.105 | locus YHR027C, strain rpn1, stronger effect = lower value 0.0615 | locus YHR030C, strain SLT2, stronger effect = lower value 0.0511 and 0.112 | locus YHR079C, strain IRE1 (second series), stronger effect = lower value 0.0572 | locus YHR079C, strain IRE1, stronger effect = lower value 0.12 | locus YHR094C, strain hxt1, stronger effect = lower value 0.0582 | locus YHR129C, strain ARP1, stronger effect = lower value 0.0567 | locus YHR142W, strain chs7, stronger effect = lower value 0.0763 | locus YHR200W, strain rpn10, stronger effect = lower value 0.0605 | locus YIL066C, strain RNR3, stronger effect = lower value 0.059 | locus YIL073C, strain SPO22, stronger effect = lower value 0.112 | locus YIL125W, strain kgd1, stronger effect = lower value 0.0567 | locus YIR030C, strain dcg1, stronger effect = lower value 0.0603 | locus YJL092W, strain hpr5, stronger effect = lower value 0.0589 | locus YJL095W, strain BCK1 (second series), stronger effect = lower value 0.0569 | locus YJL095W, strain BCK1, stronger effect = lower value 0.0577 and 0.107 | locus YJL115W, strain asf1, stronger effect = lower value 0.0743 | locus YJL129C, strain trk1, stronger effect = lower value 0.0912 | locus YJL134W, strain LCB3, stronger effect = lower value 0.0514 | locus YJL154C, strain vps35, stronger effect = lower value 0.0614 | locus YJL164C, strain tpk1, stronger effect = lower value 0.0658 | locus YJL166W, strain qcr8, stronger effect = lower value 0.0602 | locus YJL168C, strain set2, stronger effect = lower value 0.0596 | locus YJL187C, strain SWE1 (second series), stronger effect = lower value 0.0495 | locus YJL187C, strain SWE1, stronger effect = lower value 0.0566 | locus YJR043C, strain POL32, stronger effect = lower value 0.069
